Assay results taken from PubChem BioAssay (Tox21).
Results filed as inconclusive are left out. Activity calls are given as the source filed them. Unless noted, the call rests on the fitted dose curve; in most records, active means well fitted curve in the direction sought with a large enough effect in the repeat runs; inconclusive means weak or mixed curves; inactive means no such curve, though single readings can be large; an effect the other way counts as inactive or inconclusive.

Legend:
[1] = A CellTox Green Cytotoxicity Assay to monitor cytotoxicity in HEK293 cells - 8 hour (AID 1224884); further: nearly all actives have a fitted effect of over 35% in size; further: potency means the concentration at half of the fitted maximal effect
Summary of the method: (§1)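 HEK293 cells, 600/well, were preincubated 5 hours and then exposed to compounds at 37 C for up to 40 hours. A cell-impermeant cyanine dye staining dead-cell DNA was read by fluorescence at 0, 8, 16, 24, 32 and 40 h time points.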

[2] = qHTS RealTime-Glo MT Cell Viability Assay in HEK293 cells - 24 hour (AID 1224886); further: nearly all actives have a fitted effect of over 50% in size; further: potency means the concentration at half of the fitted maximal effect
Summary of the method: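 Tox21 10K qHTS, HEK293, 600 cells/well, RealTime-Glo reagent co-dispensed with cells; 5 h preincubation, compound by pintool, 37 C, luminescence at 0–40 h.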

[3] = qHTS RealTime-Glo MT Cell Viability Assay in HEK293 cells - 8 hour (AID 1224887); further: nearly all actives have a fitted effect of over 50% in size; further: potency means the concentration at half of the fitted maximal effect
Summary of the method: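 600 cells/well were plated with the nonlytic NanoLuc/prosubstrate reagent, pre-incubated 5 h, then given 23 nL of compound in DMSO. Incubation at 37 C for 40 h, with luminescence from viable-cell-reduced substrate read repeatedly from 0 h.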

[4] = A CellTox Green Cytotoxicity Assay to monitor cytotoxicity in HEK293 cells - 16 hour (AID 1224888); further: nearly all actives have a fitted effect of over 35% in size; further: potency means the concentration at half of the fitted maximal effect
Summary of the method: as §1

[5] = qHTS RealTime-Glo MT Cell Viability Assay in HepG2 cells - 0 hour (AID 1224889); further: nearly all actives have a fitted effect of over 50% in size
Summary of the method: (§2)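 Cells + NanoLuc/prosubstrate dispensed (600 cells/well) → 5 h at 37 C/5% CO2 → compounds in DMSO transferred → 40 h incubation at 37 C, luminescence read at 0, 8, 16, 24, 32, 40 h.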

[6] = A CellTox Green Cytotoxicity Assay to monitor cytotoxicity in HepG2 cells - 8 hour (AID 1224890); further: nearly all actives have a fitted effect of over 45% in size; further: potency means the concentration at half of the fitted maximal effect
Summary of the method: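 HepG2 cells, 600/well, preincubated 5 h with CellTox Green dye, then exposed to Tox21 compounds in DMSO at 37 C for up to 40 h. Dead-cell DNA fluorescence read at the indicated time point.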

[7] = qHTS assay to identify small molecule antagonists of the estrogen receptor alpha (ER-alpha) signaling pathway using the BG1 cell line in the presence of 0.1 nM 17-beta-estradiol - cell viability counter screen (AID 1259241); further: nearly all actives have a fitted effect of over 40% in size; further: potency means the concentration at half of the fitted maximal effect
Summary of the method: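 Following 5 days in phenol red-free medium with charcoal-stripped serum, VM7Luc4E2 cells received test compounds alongside 0.1 nM 17beta-estradiol (final) at 37C for 22 hr. Live cells were then quantified via protease-substrate fluorescence.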

[8] = qHTS assay to identify small molecule antagonists of the androgen receptor (AR) signaling pathway using the MDA cell line in the presence of 0.5 nM R1881 - cell viability counter screen (AID 1259242); further: nearly all actives have a fitted effect of over 45% in size; further: potency means the concentration at half of the fitted maximal effect
Summary of the method: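 MDA-kb2 cells (MMTV-luciferase, AR/GR responsive) were treated with compounds plus 0.5 nM R1881 (final) for 16 hr at 37C, 0% CO2. Viability was then read in the same wells as live-cell protease fluorescence (CellTiter-Fluor, 30 min).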

[9] = molecular target: Androgen receptor (Homo sapiens) (UniProt P10275); test: qHTS assay to identify small molecule antagonists of the androgen receptor (AR) signaling pathway using the MDA cell line in the presence of 0.5 nM R1881 (AID 1259243); further: nearly all actives have a fitted effect of over 50% in size; further: potency means the concentration at half of the fitted maximal effect
Androgen receptor (Homo sapiens), sequence (P10275 whole entry, looked up): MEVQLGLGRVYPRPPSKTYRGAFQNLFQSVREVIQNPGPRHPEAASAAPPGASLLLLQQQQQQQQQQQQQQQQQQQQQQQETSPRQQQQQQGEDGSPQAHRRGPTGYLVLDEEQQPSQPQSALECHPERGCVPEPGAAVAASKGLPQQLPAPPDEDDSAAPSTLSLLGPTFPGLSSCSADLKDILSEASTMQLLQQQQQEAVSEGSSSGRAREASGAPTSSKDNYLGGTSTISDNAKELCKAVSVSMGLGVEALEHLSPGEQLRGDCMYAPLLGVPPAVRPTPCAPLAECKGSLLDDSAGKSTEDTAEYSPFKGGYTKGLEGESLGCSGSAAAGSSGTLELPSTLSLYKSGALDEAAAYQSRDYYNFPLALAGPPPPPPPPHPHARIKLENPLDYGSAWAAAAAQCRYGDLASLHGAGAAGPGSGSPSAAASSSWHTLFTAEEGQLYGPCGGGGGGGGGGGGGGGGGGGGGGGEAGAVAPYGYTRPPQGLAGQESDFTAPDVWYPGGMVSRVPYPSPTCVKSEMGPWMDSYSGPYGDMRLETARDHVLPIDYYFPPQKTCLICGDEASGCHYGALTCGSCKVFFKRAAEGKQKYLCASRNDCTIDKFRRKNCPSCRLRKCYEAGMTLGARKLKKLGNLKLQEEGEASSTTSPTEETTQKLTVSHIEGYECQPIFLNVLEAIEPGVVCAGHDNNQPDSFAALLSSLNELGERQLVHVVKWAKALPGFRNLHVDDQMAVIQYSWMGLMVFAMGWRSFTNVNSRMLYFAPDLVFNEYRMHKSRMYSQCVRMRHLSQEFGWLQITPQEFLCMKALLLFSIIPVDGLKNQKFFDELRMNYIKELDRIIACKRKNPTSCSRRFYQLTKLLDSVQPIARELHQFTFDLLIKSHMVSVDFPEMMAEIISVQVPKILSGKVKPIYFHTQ
Summary of the method: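 MDA-kb2 cells (MMTV-luciferase, responsive to AR and GR) at 3,000/well, rested 5 h at 37C, 0% CO2, then given compounds plus 0.5 nM R1881 (final) for 16 hr. Luciferase read with ONE-Glo after 30 min at room temperature.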

[10] = molecular target: Estrogen receptor (Homo sapiens) (UniProt P03372); test: qHTS assay to identify small molecule antagonists of the estrogen receptor alpha (ER-alpha) signaling pathway using the BG1 cell line in the presence of 0.1 nM 17-beta-estradiol (AID 1259244); further: nearly all actives have a fitted effect of over 50% in size; further: potency means the concentration at half of the fitted maximal effect
Estrogen receptor (Homo sapiens), sequence (P03372 whole entry, looked up): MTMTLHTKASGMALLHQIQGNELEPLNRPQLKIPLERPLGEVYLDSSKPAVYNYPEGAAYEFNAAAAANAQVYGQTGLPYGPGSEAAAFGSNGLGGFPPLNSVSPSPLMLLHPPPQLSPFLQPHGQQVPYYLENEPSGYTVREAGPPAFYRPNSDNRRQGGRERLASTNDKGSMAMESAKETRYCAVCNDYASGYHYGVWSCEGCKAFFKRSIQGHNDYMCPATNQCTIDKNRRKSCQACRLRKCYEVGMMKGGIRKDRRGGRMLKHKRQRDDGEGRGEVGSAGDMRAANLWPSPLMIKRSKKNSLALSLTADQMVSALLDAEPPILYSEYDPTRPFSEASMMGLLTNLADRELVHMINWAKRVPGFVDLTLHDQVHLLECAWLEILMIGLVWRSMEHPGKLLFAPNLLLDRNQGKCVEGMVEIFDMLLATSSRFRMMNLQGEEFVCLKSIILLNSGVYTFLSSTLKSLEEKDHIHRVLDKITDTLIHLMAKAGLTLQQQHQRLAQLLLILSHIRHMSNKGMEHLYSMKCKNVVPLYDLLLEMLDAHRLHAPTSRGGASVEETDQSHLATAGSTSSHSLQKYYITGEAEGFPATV
Summary of the method: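 VM7Luc4E2 cells (endogenous full-length ER-alpha, 4×ERE-luciferase), kept 5 days in phenol red-free, charcoal-stripped FBS medium; 4,000 cells/well. Compounds added with 0.1 nM (final) 17beta-estradiol, 22 hr at 37C; luminescence read with ONE-Glo after 30 min.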

[11] = qHTS assay to identify small molecule HDAC inhibitors (AID 1259364); further: top concentration of the series differs between compounds; nearly all actives have a fitted effect of over 45% in size
Summary of the method: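 Wild-type HCT-116 cells, plated overnight at 37 C, exposed to compounds 2 hr at 37 C; luminogenic HDAC-Glo substrate then added 30 min at room temperature. Luminescence reports relative endogenous class I/II HDAC activity.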

[12] = qHTS assay to identify small molecule HDAC inhibitors - cell viability counter screen (AID 1259365)
Summary of the method: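 HCT-116 wild-type, overnight attachment; 2hr drug exposure, 37C; CellTiter-Glo luminescent ATP readout after 30min RT.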

[13] = qHTS assay to identify small molecule agonists of the sonic hedgehog signaling (Shh) pathway - cell viability counter screen (AID 1259366); further: nearly all actives have a fitted effect of over 50% in size; further: potency means the concentration at half of the fitted maximal effect
Summary of the method: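 Compounds in DMSO were pin-transferred onto 3T3 Gli1-Luc cells that had settled 4hr; plates then stood 24hr at 37C and 5% CO2. One hour before the end, CellTiter-Fluor was added and fluorescence recorded.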

[14] = qHTS assay to identify small molecule antagonists of the sonic hedgehog signaling (Shh) pathway - cell viability counter screen (AID 1259367); further: nearly all actives have a fitted effect of over 55% in size; further: potency means the concentration at half of the fitted maximal effect
Summary of the method: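 Using CellTiter-Fluor, viability of Gli1-Luc reporter 3T3 cells is read by fluorescence in the wells used for the Shh luciferase assay. Treatment lasts 23 hr with conditioned medium, then reagent 1 hr at 37C.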

[15] = qHTS assay to identify small molecule agonists of the sonic hedgehog signaling (Shh) pathway (AID 1259368; calls by dose curve;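 further: NIH/3T3-derived 3T3Gli1-Luc cells carrying a stable Gli1-driven firefly luciferase reporter; series mostly up to about 92 µM; nearly all actives have a fitted effect of over 15% in size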)
Summary of the method: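 NIH/3T3-derived 3T3Gli1-Luc cells with stably integrated Gli1-driven firefly luciferase, 2,000 cells/well, compounds added after 4 hr. Incubated 24 hr at 37C, 5% CO2; luminescence read after 30 min with luciferase reagent at room temperature.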

[16] = qHTS assay to identify small molecule antagonists of the sonic hedgehog signaling (Shh) pathway (AID 1259369; calls by dose curve; further: nearly all actives have a fitted effect of over 45% in size; further: potency means the concentration at half of the fitted maximal effect)
Summary of the method: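 NIH/3T3-derived Gli1-Luc reporter cells plated 4 h, dosed with compound, then stimulated with conditioned medium for 24 h at 37 C. Firefly luciferase luminescence read after 30 min with detection reagent at room temperature.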

[17] = qHTS RealTime-Glo MT Cell Viability Assay in HepG2 cells - 16 hour (AID 1224885); further: nearly all actives have a fitted effect of over 50% in size; further: potency means the concentration at half of the fitted maximal effect
Summary of the method: as §2

[18] = molecular target: Estrogen receptor beta (Homo sapiens) (UniProt Q92731); test: qHTS assay to identify small molecule agonists of the estrogen receptor beta (ER-beta) signaling pathway (AID 1259377; active means well fitted activation curve with a large enough effect in the signal ratio in the repeat runs, not every such curve was filed as active; the % refers to the signal ratio)
Estrogen receptor beta (Homo sapiens), sequence (Q92731 whole entry, looked up): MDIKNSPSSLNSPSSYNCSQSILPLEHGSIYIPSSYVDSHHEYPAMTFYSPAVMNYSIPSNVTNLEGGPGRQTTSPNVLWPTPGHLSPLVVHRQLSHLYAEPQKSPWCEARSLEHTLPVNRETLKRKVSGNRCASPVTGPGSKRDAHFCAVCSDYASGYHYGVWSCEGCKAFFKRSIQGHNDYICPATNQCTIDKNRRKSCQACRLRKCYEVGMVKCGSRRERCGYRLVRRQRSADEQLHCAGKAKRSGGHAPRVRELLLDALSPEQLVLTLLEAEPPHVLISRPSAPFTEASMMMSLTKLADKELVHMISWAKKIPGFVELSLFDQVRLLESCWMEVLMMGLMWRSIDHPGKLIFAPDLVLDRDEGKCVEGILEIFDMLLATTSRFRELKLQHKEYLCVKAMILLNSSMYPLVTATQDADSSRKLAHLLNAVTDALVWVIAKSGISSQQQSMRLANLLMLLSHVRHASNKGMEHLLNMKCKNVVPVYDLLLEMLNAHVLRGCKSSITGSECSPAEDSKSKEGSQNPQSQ
Summary of the method: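 qHTS in ER-beta-UAS-bla HEK293T cells: 6 hr settling, then 16 hr compound at 37C, then LiveBLAzer substrate 2 h at RT before fluorescence reading.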

[19] = molecular target: Estrogen receptor beta (Homo sapiens) (UniProt Q92731); test: qHTS assay to identify small molecule antagonists of the estrogen receptor beta (ER-beta) signaling pathway (AID 1259378; active means well fitted inhibition curve with a large enough effect in the signal ratio in the repeat runs, not every such curve was filed as active; the % refers to the signal ratio; further: potency means the concentration at half of the fitted maximal effect)
Summary of the method: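 Antagonist mode: compounds added to beta-lactamase reporter HEK293T ER-beta-UAS cells stimulated with E2 (1nM final), 16 hr at 37C. LiveBLAzer B/G FRET substrate, 2 hours room temperature, fluorescence read-out.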

[20] = qHTS assay to identify small molecule phospholipidosis (PLD) inducers (AID 1259344; active means well fitted curve in the direction sought with a large enough effect; an effect the other way counts as inactive or inconclusive)
Summary of the method: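 Fluorescent phospholipid staining (LipidTOX Red) measured by automated microscopy in fixed HepG2 cells after 24 h treatment; nuclei counterstained with Hoechst 33342; amiodarone as reference inducer.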
On the % scale 0 is the no-effect control and ±100 the full control effect.

CCOc1nc(F)cc2nc(S(=O)(=O)Nc3c(Cl)cccc3C(=O)OC)nn12
inactive: Potency [1] | Potency [2] | Potency [3] | Potency [4] | Potency [5] | Potency [6] | Potency [7] | Potency [8] | Potency [9] | Potency [10] | Potency [11] | Potency [12] | Potency [13] | Potency [14] | Potency [15] | Potency [16]

CCN(CC)c1ccc2c(c1)Oc1cc(N(CC)CC)ccc1C21OC(=O)c2ccccc21
active: Potency [1] 23.9 µM | Potency [4] 21.3 µM | Potency [6] 23.9 µM | Potency [7] 5.96 µM | Potency [8] 10.6 µM | Potency [13] 3.76 µM | Potency [14] 3.35 µM
inactive: Potency [17] | Potency [3] | Potency [5] | Potency [10] | Potency [11] | Potency [15]

Nc1ccc(Oc2cccc(Oc3ccc(N)cc3)c2)cc1
active: Potency [10] 8.63 µM | Potency [16] 8.63 µM
inactive: Potency [1] | Potency [17] | Potency [2] | Potency [3] | Potency [5] | Potency [6] | Potency [7] | Potency [8] | Potency [12] | Potency [13] | Potency [15] | outcome [18]

Nc1ccc(F)c([N+](=O)[O-])c1
inactive: Potency [1] | Potency [17] | Potency [2] | Potency [3] | Potency [5] | Potency [6] | Potency [7] | Potency [8] | Potency [10] | Potency [12] | Potency [13] | Potency [14] | Potency [15] | Potency [16] | outcome [18] | Potency [19]

CCCC(=O)c1cc(O)c(O)cc1O
active: Potency [13] 54.5 µM | Potency [16] 27.3 µM
inactive: Potency [1] | Potency [17] | Potency [3] | Potency [4] | Potency [5] | Potency [6] | Potency [9] | Potency [10] | PLD induction [20] -3.64% [at 3.15 µM] | Potency [11] | Potency [12] | Potency [15]

CC(C)=CCC[C@H](C)CC=O
inactive: Potency [1] | Potency [17] | Potency [2] | Potency [3] | Potency [5] | Potency [6] | Potency [7] | Potency [8] | Potency [11] | Potency [12] | Potency [13] | Potency [14] | Potency [15] | Potency [16]

CSc1ccc(O)cc1C
inactive: Potency [1] | Potency [17] | Potency [2] | Potency [4] | Potency [5] | Potency [6] | Potency [8] | Potency [12] | Potency [15]
active: Potency [13] 43.3 µM | Potency [14] 27.3 µM | Potency [16] 13.7 µM | Potency [19] 54.5 µM

Nc1cc([N+](=O)[O-])cc(Cl)c1O
inactive: Potency [1] | Potency [17] | Potency [2] | Potency [3] | Potency [5] | Potency [6] | Potency [7] | Potency [8] | Potency [10] | Potency [11] | Potency [12] | Potency [14] | Potency [15] | Potency [16]

O=[N+]([O-])c1ccc(O)c2ncccc12
inactive: Potency [1] | Potency [17] | Potency [3] | Potency [4] | Potency [5] | Potency [20] | Potency [11] | Potency [12] | Potency [15]
active: Potency [8] 9.44 µM | Potency [13] 1.88 µM | Potency [16] 0.531 µM | Potency [19] 5.96 µM

O=C(NCc1ncc(C(F)(F)F)cc1Cl)c1c(Cl)cccc1Cl
inactive: Potency [1] | Potency [17] | Potency [5] | Potency [6] | Potency [7] | Potency [11] | Potency [12] | Potency [13] | Potency [14] | Potency [15] | Potency [16]
active: Potency [2] 21.9 µM | Potency [9] 54.5 µM

c1ccc(-c2ccc(C(c3ccccc3)n3ccnc3)cc2)cc1 (stereo not drawn)
inactive: Potency [1] | Potency [17] | Potency [4] | Potency [5] | Potency [6] | Potency [7] | Potency [8] | Potency [10] | Potency [20] | Potency [11] | Potency [12] | Potency [13] | Potency [14] | Potency [15]
active: Potency [2] 30.1 µM

CC(=O)CC(N)=O
inactive: Potency [1] | Potency [17] | Potency [2] | Potency [3] | Potency [5] | Potency [6] | Potency [7] | Potency [8] | Potency [10] | Potency [12] | Potency [13] | Potency [14] | Potency [15] | Potency [16]

C[C@H]1O[C@@H](O[C@H]2CC[C@@]3(C)[C@H](CC[C@@H]4[C@@H]3C[C@@H](O)[C@]3(C)[C@@H](C5=CC(=O)OC5)CC[C@]43O)C2)C[C@H](O)[C@@H]1O[C@H]1C[C@H](O)[C@H](O[C@H]2C[C@H](O)[C@H](O[C@@H]3O[C@H](CO)[C@@H](O)[C@H](O)[C@H]3O)[C@@H](C)O2)[C@@H](C)O1
active: Potency [2] 0.268 µM
inactive: Potency [1] | Potency [3] | Potency [4] | Potency [5] | Potency [6] | Potency [7] | Potency [8] | Potency [9] | Potency [10] | Potency [11] | Potency [12] | Potency [13] | Potency [14] | Potency [15] | Potency [16]

CN(C)CCOc1ccc(/C(=C(/CCCl)c2ccccc2)c2ccccc2)cc1
inactive: Potency [5] | Potency [7] | Potency [12] | Potency [15]
active: Potency [1] 45.8 µM | Potency [17] 40.9 µM | Potency [2] 40.9 µM | Potency [3] 40.9 µM | Potency [6] 36.4 µM | Potency [13] 51 µM | Potency [16] 36.1 µM

CC(C=O)c1ccccc1 (stereo not drawn)
inactive: Potency [1] | Potency [2] | Potency [3] | Potency [4] | Potency [5] | Potency [6] | Potency [7] | Potency [8] | Potency [9] | Potency [10] | Potency [11] | Potency [12] | Potency [13] | Potency [14] | Potency [15] | Potency [16] | Potency [19]
